Source: PubChem BioAssay (NCATS)
Inconclusive results are not listed. Active and inactive are the calls of the source. Calls come from the whole dose curve; as a rule, active = well fitted curve in the direction sought with a large enough effect; inconclusive = small, poorly fitted or top-dose-only effect, or another doubt; inactive = no such curve, though single readings can be large; an effect the other way counts as inactive or inconclusive.

The compounds below were run against Transient receptor potential cation channel subfamily V member 1 (Homo sapiens) (UniProt Q8NER1) (assay: HTS Assay for Compounds that Act as Enhancers of the Vanilloid Receptor 1 (AID 488979)). Settings: TRPV1-expressing cells, enhancer of channel activity, stimulated with capsaicin at EC20; series mostly up to 41.7 µM.
Procedure, shortened: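 TRPV1-expressing cells loaded with Fluo-8 calcium dye; compounds added and calcium influx read kinetically for 3 min (agonist phase), then capsaicin at EC20 added and read 2 min more for enhancement. Fluorescence ex 480/em 520 nm.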

Sequence of Transient receptor potential cation channel subfamily V member 1 (Homo sapiens) (Q8NER1 whole entry, looked up): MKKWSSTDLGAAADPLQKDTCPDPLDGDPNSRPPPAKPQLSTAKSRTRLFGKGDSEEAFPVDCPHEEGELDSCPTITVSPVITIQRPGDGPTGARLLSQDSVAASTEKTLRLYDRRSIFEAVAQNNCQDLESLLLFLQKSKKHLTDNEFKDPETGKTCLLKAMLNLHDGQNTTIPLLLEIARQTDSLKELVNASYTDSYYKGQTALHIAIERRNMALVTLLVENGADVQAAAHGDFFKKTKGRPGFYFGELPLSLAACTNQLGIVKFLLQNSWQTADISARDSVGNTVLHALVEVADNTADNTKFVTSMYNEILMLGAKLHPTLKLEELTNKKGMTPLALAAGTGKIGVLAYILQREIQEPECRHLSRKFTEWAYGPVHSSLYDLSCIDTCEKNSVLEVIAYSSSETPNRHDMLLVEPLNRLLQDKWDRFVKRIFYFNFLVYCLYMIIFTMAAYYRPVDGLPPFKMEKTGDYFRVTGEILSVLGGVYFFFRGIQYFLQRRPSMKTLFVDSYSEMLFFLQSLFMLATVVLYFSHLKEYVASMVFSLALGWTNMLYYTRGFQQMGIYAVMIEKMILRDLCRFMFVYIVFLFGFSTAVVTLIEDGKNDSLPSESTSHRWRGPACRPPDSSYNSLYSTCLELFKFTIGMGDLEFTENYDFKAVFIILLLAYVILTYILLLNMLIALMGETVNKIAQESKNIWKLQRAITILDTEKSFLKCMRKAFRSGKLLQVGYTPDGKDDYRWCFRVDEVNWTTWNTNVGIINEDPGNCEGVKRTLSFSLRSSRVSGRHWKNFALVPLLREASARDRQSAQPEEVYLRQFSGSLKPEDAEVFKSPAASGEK

| SMILES | outcome |
| --- | --- |
| CCN1CCCC1CNC(=O)c1cc(S(N)(=O)=O)ccc1OC (configuration not stated) | inactive |
| COc1cc2ncnc(Nc3cccc(Cl)c3)c2cc1OC | inactive |
| CC(C)NCC(O)c1ccc(NS(C)(=O)=O)cc1 (configuration not stated) | inactive |
| Nc1nc(N)c2nc(CNc3ccc(C(=O)NC(CCC(=O)O)C(=O)O)cc3)cnc2n1 (configuration not stated) | inactive |
| CC1=C(C(=O)O)N2C(=O)[C@@H](NC(=O)C(N)c3ccccc3)[C@H]2SC1 (some centres not stated) | inactive |
| OCc1ccc(-c2nn(Cc3ccccc3)c3ccccc23)o1 | inactive |
| CCCCS(=N)(=O)CCC(N)C(=O)O (configuration not stated) | inactive |
| CC(=O)[C@H]1CC[C@H]2[C@@H]3CCC4=CC(=O)CC[C@]4(C)[C@H]3CC[C@]12C | inactive |
| NC(=O)c1cccc(N)c1 | inactive |
| CCN(CC)CC#CCOC(=O)C(O)(c1ccccc1)C1CCCCC1 (configuration not stated) | inactive |
| O=C(O)C1CCCN(CCC=C(c2ccccc2)c2ccccc2)C1 (configuration not stated) | inactive |
| Cc1ccc(S(=O)(=O)N[C@@H](Cc2ccccc2)C(=O)CCl)cc1 | inactive |
| CC(C)(C)NC(=O)[C@H]1CC[C@H]2[C@@H]3CC[C@H]4NC(=O)C=C[C@]4(C)[C@H]3CC[C@]12C | inactive |

These compounds were tested against Thyrotropin receptor (Homo sapiens) (UniProt P16473) (assay: qHTS Assay for Antagonists of the Thyroid Stimulating Hormone Receptor (AID 488980)). Settings: TSHR-expressing cells, cAMP antagonist read-out; series mostly up to 57.5 µM.
Procedure, shortened: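 TSHR-transfected HEK293 cells (2000/well) in HEPES-buffered HBSS with 70 uM RO 20-1724 were stimulated with 4 nM TSH (EC80, final) in the presence of compound. cAMP was measured by HTRF competition after lysis and 30 min at RT.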

Sequence of Thyrotropin receptor (Homo sapiens) (P16473 whole entry, looked up): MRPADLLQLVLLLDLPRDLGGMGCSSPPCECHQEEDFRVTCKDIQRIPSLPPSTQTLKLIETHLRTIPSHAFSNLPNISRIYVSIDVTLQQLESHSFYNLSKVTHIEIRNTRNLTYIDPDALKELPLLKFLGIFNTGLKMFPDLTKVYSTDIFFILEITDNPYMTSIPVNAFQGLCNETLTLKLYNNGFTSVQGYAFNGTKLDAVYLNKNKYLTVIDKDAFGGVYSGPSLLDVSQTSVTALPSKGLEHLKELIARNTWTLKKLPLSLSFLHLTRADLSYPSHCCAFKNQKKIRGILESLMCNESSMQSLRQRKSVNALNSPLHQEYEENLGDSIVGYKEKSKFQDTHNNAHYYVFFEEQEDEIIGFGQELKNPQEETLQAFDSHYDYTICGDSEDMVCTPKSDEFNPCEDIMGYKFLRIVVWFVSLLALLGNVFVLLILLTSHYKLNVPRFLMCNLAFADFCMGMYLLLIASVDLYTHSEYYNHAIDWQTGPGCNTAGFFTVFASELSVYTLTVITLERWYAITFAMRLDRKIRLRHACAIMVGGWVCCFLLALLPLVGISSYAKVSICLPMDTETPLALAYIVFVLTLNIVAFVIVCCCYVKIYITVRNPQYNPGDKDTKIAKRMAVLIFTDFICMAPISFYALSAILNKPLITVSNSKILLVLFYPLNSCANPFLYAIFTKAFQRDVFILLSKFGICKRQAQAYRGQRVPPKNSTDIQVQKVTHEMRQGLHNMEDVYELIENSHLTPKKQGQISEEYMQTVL

| SMILES | outcome |
| --- | --- |
| CCN1CCCC1CNC(=O)c1cc(S(N)(=O)=O)ccc1OC (configuration not stated) | inactive |
| COc1cc2ncnc(Nc3cccc(Cl)c3)c2cc1OC | inactive |
| CC(C)NCC(O)c1ccc(NS(C)(=O)=O)cc1 (configuration not stated) | inactive |
| Nc1nc(N)c2nc(CNc3ccc(C(=O)NC(CCC(=O)O)C(=O)O)cc3)cnc2n1 (configuration not stated) | inactive |
| OCc1ccc(-c2nn(Cc3ccccc3)c3ccccc23)o1 | inactive |
| CCCCS(=N)(=O)CCC(N)C(=O)O (configuration not stated) | inactive |
| CC(=O)[C@H]1CC[C@H]2[C@@H]3CCC4=CC(=O)CC[C@]4(C)[C@H]3CC[C@]12C | inactive |
| NC(=O)c1cccc(N)c1 | inactive |
| CCN(CC)CC#CCOC(=O)C(O)(c1ccccc1)C1CCCCC1 (configuration not stated) | inactive |
| O=C(O)C1CCCN(CCC=C(c2ccccc2)c2ccccc2)C1 (configuration not stated) | inactive |
| Cc1ccc(S(=O)(=O)N[C@@H](Cc2ccccc2)C(=O)CCl)cc1 | inactive |

What follows are compounds tested against D(1A) dopamine receptor (Homo sapiens) (UniProt P21728) (assay: HTS Assay for Allosteric Agonists of the Human D1 Dopamine Receptor: Primary Screen for Agonists (AID 488981)). Settings: Inducible HEK293 T-REx D1 cells, calcium-flux fluorescence, 180 s kinetic; series mostly up to 41.8 µM.
Procedure, shortened: (§1)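 Tetracycline-induced HEK293 T-REx cells force-coupled to calcium signalling were incubated overnight at 30 C and dye-loaded at room temperature. Calcium flux over 180 s after compound addition flagged agonists; a further 180 s read after EC20 dopamine flagged potentiators.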

Sequence of D(1A) dopamine receptor (Homo sapiens) (P21728 whole entry, looked up): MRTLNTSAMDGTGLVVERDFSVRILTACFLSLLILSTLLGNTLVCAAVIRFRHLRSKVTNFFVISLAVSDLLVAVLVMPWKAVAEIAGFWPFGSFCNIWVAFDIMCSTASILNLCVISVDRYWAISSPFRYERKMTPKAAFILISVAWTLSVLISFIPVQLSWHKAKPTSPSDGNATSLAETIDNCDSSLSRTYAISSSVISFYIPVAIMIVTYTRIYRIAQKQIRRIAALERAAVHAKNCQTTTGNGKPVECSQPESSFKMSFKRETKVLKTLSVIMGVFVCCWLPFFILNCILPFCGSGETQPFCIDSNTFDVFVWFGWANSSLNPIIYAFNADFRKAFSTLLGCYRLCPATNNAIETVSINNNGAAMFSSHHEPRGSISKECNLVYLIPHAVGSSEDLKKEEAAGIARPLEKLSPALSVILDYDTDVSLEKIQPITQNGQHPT

| SMILES | outcome |
| --- | --- |
| CCN1CCCC1CNC(=O)c1cc(S(N)(=O)=O)ccc1OC (configuration not stated) | inactive |
| CCN(CC)CCn1c(=O)c(Cc2ccc(OC)cc2)nc2ccccc21 | inactive |
| COc1cc2ncnc(Nc3cccc(Cl)c3)c2cc1OC | inactive |
| CC(C)NCC(O)c1ccc(NS(C)(=O)=O)cc1 (configuration not stated) | inactive |
| Nc1nc(N)c2nc(CNc3ccc(C(=O)NC(CCC(=O)O)C(=O)O)cc3)cnc2n1 (configuration not stated) | inactive |
| N[C@@H](Cc1ccc(O)c(O)c1)C(=O)O | inactive |
| CC1=C(C(=O)O)N2C(=O)[C@@H](NC(=O)C(N)c3ccccc3)[C@H]2SC1 (some centres not stated) | inactive |
| NC(=O)c1ccc2[nH]ccc2c1 | inactive |
| OCc1ccc(-c2nn(Cc3ccccc3)c3ccccc23)o1 | inactive |
| CCCCS(=N)(=O)CCC(N)C(=O)O (configuration not stated) | inactive |
| CC(=O)[C@H]1CC[C@H]2[C@@H]3CCC4=CC(=O)CC[C@]4(C)[C@H]3CC[C@]12C | inactive |
| NC(=O)c1cccc(N)c1 | inactive |
| CCN(CC)CC#CCOC(=O)C(O)(c1ccccc1)C1CCCCC1 (configuration not stated) | inactive |
| COc1cc2nc(N3CCCN(C)CC3)nc(NC3CCN(Cc4ccccc4)CC3)c2cc1OC | inactive |
| O=C(O)C1CCCN(CCC=C(c2ccccc2)c2ccccc2)C1 (configuration not stated) | inactive |
| CC1CC2C3CCC4=CC(=O)C=C[C@]4(C)[C@@]3(F)[C@@H](O)C[C@]2(C)[C@@]1(O)C(=O)CO (some centres not stated) | inactive |
| Cc1ccc(S(=O)(=O)N[C@@H](Cc2ccccc2)C(=O)CCl)cc1 | inactive |

What follows are compounds tested against D(1A) dopamine receptor (Homo sapiens) (UniProt P21728) (assay: HTS Assay for Allosteric Agonists of the Human D1 Dopamine Receptor: Primary Screen for Potentiators (AID 488982)). Settings: HEK293 T-REx D1 inducible cells, calcium flux, kinetic fluorescence; series mostly up to 8.37 µM.
Procedure, shortened: as §1

| SMILES | outcome |
| --- | --- |
| CCN1CCCC1CNC(=O)c1cc(S(N)(=O)=O)ccc1OC (configuration not stated) | inactive |
| CCN(CC)CCn1c(=O)c(Cc2ccc(OC)cc2)nc2ccccc21 | inactive |
| COc1cc2ncnc(Nc3cccc(Cl)c3)c2cc1OC | inactive |
| CC(C)NCC(O)c1ccc(NS(C)(=O)=O)cc1 (configuration not stated) | inactive |
| Nc1nc(N)c2nc(CNc3ccc(C(=O)NC(CCC(=O)O)C(=O)O)cc3)cnc2n1 (configuration not stated) | inactive |
| N[C@@H](Cc1ccc(O)c(O)c1)C(=O)O | inactive |
| CC1=C(C(=O)O)N2C(=O)[C@@H](NC(=O)C(N)c3ccccc3)[C@H]2SC1 (some centres not stated) | inactive |
| NC(=O)c1ccc2[nH]ccc2c1 | inactive |
| OCc1ccc(-c2nn(Cc3ccccc3)c3ccccc23)o1 | inactive |
| CCCCS(=N)(=O)CCC(N)C(=O)O (configuration not stated) | inactive |
| CC(=O)[C@H]1CC[C@H]2[C@@H]3CCC4=CC(=O)CC[C@]4(C)[C@H]3CC[C@]12C | inactive |
| NC(=O)c1cccc(N)c1 | inactive |
| COc1cc2nc(N3CCCN(C)CC3)nc(NC3CCN(Cc4ccccc4)CC3)c2cc1OC | inactive |
| O=C(O)C1CCCN(CCC=C(c2ccccc2)c2ccccc2)C1 (configuration not stated) | inactive |
| CC1CC2C3CCC4=CC(=O)C=C[C@]4(C)[C@@]3(F)[C@@H](O)C[C@]2(C)[C@@]1(O)C(=O)CO (some centres not stated) | inactive |
| Cc1ccc(S(=O)(=O)N[C@@H](Cc2ccccc2)C(=O)CCl)cc1 | inactive |
